# From PubChem BioAssay (NCATS)
# Inconclusive results are not listed. Entries that show only a call come without a potency. Unmarked numbers belong to inactive results. The source made the active and inactive calls. Calls follow the shape of the dose curve; as a rule, active = well fitted curve in the direction sought with a large enough effect; inconclusive = small, poorly fitted or top-dose-only effect, or another doubt; inactive = no such curve, though single readings can be large; an effect the other way counts as inactive or inconclusive.
# Tests used:
# Hek293T = experiment: Primary qHTS to identify gynecologic anti-cancer compounds using libraries of approved drugs and bioactive compounds (AID 1345084); settings: Gynecologic cancer cell panel viability, ATPlite luminescence, 48 h, control line for the selectivity index; series mostly up to 57.5 µM; also: nearly all actives have a fitted effect of over 55% in size; also: potency is read from the fitted curve at half-maximal effect
# Outline: (§1)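 Measured: luminescence after ATPlite addition (15 min, RT). Exposure: 48 h, 37 C, 5% CO2.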
# JEG-3 = experiment: as above; settings: Gynecologic cancer cell panel viability, ATPlite luminescence, 48 h; series mostly up to 57.5 µM
# Outline: as §1
# OV90 = experiment: as above; settings: Gynecologic cancer cell panel viability, ATPlite luminescence, 48 h; series mostly up to 57.5 µM
# Outline: as §1
# PA-1 = experiment: as above; settings: Gynecologic cancer cell panel viability, ATPlite luminescence, 48 h; series mostly up to 57.5 µM
# Outline: as §1
# SKOV3 = experiment: as above; settings: Gynecologic cancer cell panel viability, ATPlite luminescence, 48 h; series mostly up to 57.5 µM
# Outline: as §1
# Tov-21-G = experiment: as above; settings: Gynecologic cancer cell panel viability, ATPlite luminescence, 48 h; series mostly up to 57.5 µM
# Outline: as §1
# Tov112D = experiment: as above; settings: Gynecologic cancer cell panel viability, ATPlite luminescence, 48 h; series mostly up to 57.5 µM
# Outline: as §1
# [1] = qHTS assay to identify inhibitors of the type 1 interferon - major histocompatibility complex class I in skeletal muscle: Counter screen cell viability and HiBit confirmation (AID 1347412); settings: iHSKM muscle cells + IFN-b, HiBiT or CellTiter-Glo, 24 h, at 45.9 µM (top of the series); also: nearly all actives have a fitted effect of over 60% in size
# Outline: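 Human myoblast knock-in line, 4.0 ng/ml IFN-beta stimulation, 24 h compound treatment. Endpoints: HiBiT lytic luminescence (HLA-B level) and CellTiter Glo (ATP). Dosing 12 concentrations, 3-fold steps, 46 uM highest final.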
# [2] = Drug repurposing screens with cells derived from glioblastoma tumor samples (AID 1345199); settings: GBM patient neurospheres viability, ATP luminescence, 48 h; also: nearly all actives have a fitted effect of over 40% in size
# Outline: (§2)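 Primary testing used CD133+ neurospheres from four GBM patients, seven concentrations, 48 h exposure and ATP-based viability; confirmation added three slower-growing patient lines.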
# astro = experiment: as above; settings: viability, ATP luminescence, 48 h; series mostly up to 45.9 µM
# Outline: as §2
structure (smiles),measurement,setting,value
c1ccc(-c2oc3ncnc(NC[C@@H]4CCCO4)c3c2-c2ccccc2)cc1,Potency,Hek293T,inactive
same,Potency,JEG-3,inactive
same,Potency,OV90,inactive
same,Potency,PA-1,inactive
same,Potency,SKOV3,inactive
same,Potency,Tov-21-G,inactive
O[C@@H](COc1cccc2ncccc12)CN1CCN(C2c3ccccc3[C@@H]3[C@H](c4ccccc42)C3(F)F)CC1 (stereo not given in full),Potency,Hek293T,inactive
same,Potency,JEG-3,inactive
same,Potency,OV90,inactive
same,Potency,PA-1,inactive
same,Potency,SKOV3,inactive
same,Potency,Tov-21-G,inactive
same,Potency,Tov112D,inactive
O=C(O)CCNc1cc(N2CCc3ccccc3CC2)nc(-c2ccccn2)n1,Potency,Hek293T,inactive
same,Potency,JEG-3,inactive
same,Potency,OV90,inactive
same,Potency,PA-1,inactive
same,Potency,SKOV3,inactive
same,Potency,Tov-21-G,inactive
same,Potency,Tov112D,inactive
O=C(Nc1cccc(C(F)(F)F)c1)Nc1cc(S(=O)(=O)NC2CC2)ccc1-c1ccsc1,Potency,Hek293T,inactive
same,Potency,JEG-3,inactive
same,Potency,OV90,inactive
same,Potency,PA-1,inactive
same,Potency,SKOV3,inactive
same,Potency,Tov-21-G,inactive
same,Potency,Tov112D,inactive
Cc1cnc(-c2cc(N3CCN(C(=O)CCS(C)(=O)=O)CC3)ncc2Cl)c(C)c1,Potency,Hek293T,inactive
same,Potency,JEG-3,inactive
same,Potency,OV90,inactive
same,Potency,PA-1,inactive
same,Potency,SKOV3,inactive
same,Potency,Tov-21-G,inactive
same,Potency,Tov112D,inactive
Cc1cc(C(C)Nc2ccccc2)c2nc(N3CCOCC3)cc(=O)n2c1 (stereo not given),Potency,Hek293T,inactive
same,Potency,JEG-3,inactive
same,Potency,OV90,inactive
same,Potency,PA-1,inactive
same,Potency,SKOV3,inactive
same,Potency,Tov-21-G,inactive
same,Potency,Tov112D,inactive
OC[C@H]1O[C@@H](OCCc2ccc(O)cc2)[C@H](O)[C@@H](O)[C@H]1O,Potency,Hek293T,inactive
same,Potency,JEG-3,inactive
same,Potency,OV90,inactive
same,Potency,PA-1,inactive
same,Potency,SKOV3,inactive
same,Potency,Tov-21-G,inactive
same,Potency,Tov112D,inactive
CNC(=O)c1c(-c2ccc(F)cc2)oc2cc(N(CCO)S(C)(=O)=O)c(C3CC3)cc12,Potency,Hek293T,inactive
same,Potency,JEG-3,inactive
same,Potency,OV90,inactive
same,Potency,PA-1,inactive
same,Potency,SKOV3,inactive
same,Potency,Tov-21-G,inactive
same,Potency,Tov112D,inactive
O=S(=O)(O)c1ccc2cc(N=Nc3cc(S(=O)(=O)O)c4cccnc4c3O)ccc2c1,Potency,Hek293T,inactive
same,Potency,JEG-3,inactive
same,Potency,OV90,inactive
same,Potency,PA-1,inactive
same,Potency,SKOV3,inactive
same,Potency,Tov-21-G,inactive
same,Potency,Tov112D,inactive
Cc1nc2c([nH]1)CCN(C(=O)c1ccc(NC(=O)c3ccccc3-c3ccccc3)cc1)c1ccccc1-2,Potency,Hek293T,inactive
same,Potency,JEG-3,inactive
same,Potency,OV90,inactive
same,Potency,PA-1,inactive
same,Potency,SKOV3,inactive
same,Potency,Tov-21-G,inactive
same,Potency,Tov112D,inactive
CN(C)c1ccc(-c2nc3ncc(Cl)c(N4CCN(CC(=O)Nc5nccs5)CC4)c3[nH]2)cc1,Potency,Hek293T,inactive
same,Potency,JEG-3,inactive
same,Potency,OV90,inactive
O=C(CO)N1CCC(c2[nH]nc(-c3ccc(Cl)cc3)c2-c2ccncn2)CC1,Potency,Hek293T,inactive
same,Potency,JEG-3,inactive
same,Potency,OV90,inactive
same,Potency,PA-1,inactive
same,Potency,SKOV3,inactive
same,Potency,Tov-21-G,inactive
same,Potency,Tov112D,inactive
Cc1ccccc1-n1c(Cn2nc(-c3cccc(O)c3)c3c(N)ncnc32)nc2cccc(C)c2c1=O,Potency,Hek293T,inactive
same,Potency,JEG-3,inactive
same,Potency,OV90,inactive
same,Potency,PA-1,inactive
same,Potency,SKOV3,inactive
same,Potency,Tov-21-G,inactive
same,Potency,Tov112D,inactive
same,"activity change, negative = inhibition",[1]; Viability,7.45%
COC(=O)N1CCN(Cc2cccc(NC(=O)Nc3ccc(C)nc3)c2F)CC1,Potency,Hek293T,inactive
same,Potency,JEG-3,inactive
same,Potency,OV90,inactive
same,Potency,PA-1,inactive
same,Potency,Tov-21-G,inactive
same,Potency,Tov112D,inactive
CS(=O)(=O)c1ccc(C2=C(c3ccccc3)C(=O)OC2)cc1,Potency,Hek293T,inactive
same,Potency,JEG-3,inactive
same,Potency,OV90,inactive
same,Potency,PA-1,inactive
same,Potency,Tov-21-G,inactive
same,Potency,Tov112D,inactive
same,"activity, negative = cell killing","[2]; at 45.9 µM (top of the series), tumour line B",-11.3%
same,"activity, negative = cell killing","[2]; at 46.1 µM (top of the series), tumour line C",-14.3%
same,Potency,astro,inactive
Cc1cnc(CNC(=O)c2c(=O)c3ccc(N4CCCN(C)CC4)nc3n3c2sc2ccccc23)cn1,"activity change, negative = cytotoxicity",Hek293T,-21% [at 11.6 µM]
same,"activity change, negative = cytotoxicity",JEG-3,-3.1% [at 11.6 µM]
same,"activity change, negative = cytotoxicity",OV90,10.5% [at 11.6 µM]
same,"activity change, negative = cytotoxicity",SKOV3,-5.43% [at 11.6 µM]
same,"activity change, negative = cytotoxicity",Tov-21-G,-27.4% [at 11.6 µM]
same,"activity change, negative = cytotoxicity",Tov112D,-20.9% [at 11.6 µM]
C[C@@H](NC(=O)c1ncnc(N)c1Cl)c1ncc(C(=O)Nc2cc(C(F)(F)F)c(Cl)cn2)s1,Potency,Hek293T,inactive
same,Potency,JEG-3,inactive
same,Potency,OV90,10 µM (active)
same,Potency,PA-1,inactive
same,Potency,Tov112D,inactive
same,"activity change, negative = inhibition",[1]; HiBiT,-24.2%
same,"activity change, negative = inhibition",[1]; Viability,-2.15%
CC(=O)Nc1cccc(-n2c(=O)n(C3CC3)c(=O)c3c(Nc4ccc(I)cc4F)n(C)c(=O)c(C)c32)c1,Potency,Hek293T,inactive
same,Potency,JEG-3,inactive
same,Potency,PA-1,inactive
same,Potency,SKOV3,inactive
same,Potency,Tov-21-G,inactive
same,Potency,Tov112D,inactive
Cc1nc(C(=O)NCC(=O)O)c(O)c2ccc(Oc3ccccc3)cc12,Potency,Hek293T,inactive
same,Potency,JEG-3,inactive
same,Potency,OV90,inactive
same,Potency,PA-1,inactive
same,Potency,Tov-21-G,inactive
same,Potency,Tov112D,inactive
CCCCn1c(=O)n(Cc2ccccc2F)c(=O)c2[nH]c(Cc3ccc(NC(C)=O)cc3)nc21,Potency,Hek293T,inactive
same,Potency,JEG-3,inactive
same,Potency,OV90,inactive
same,Potency,PA-1,inactive
same,Potency,Tov-21-G,inactive
same,Potency,Tov112D,inactive
CCN1CCC(n2cc(CNc3cc(Cl)c4ncc(C#N)c(Nc5ccc(F)c(Cl)c5)c4c3)nn2)CC1,Potency,Hek293T,inactive
same,Potency,JEG-3,inactive
same,Potency,OV90,inactive
same,Potency,PA-1,inactive
same,Potency,Tov-21-G,inactive
same,Potency,Tov112D,inactive
Cc1c(C(=O)Nc2ccc(N3C[C@@H](C)O[C@@H](C)C3)nc2)cccc1-c1ccc(OC(F)(F)F)cc1,Potency,Hek293T,inactive
same,Potency,JEG-3,inactive
same,Potency,OV90,inactive
same,Potency,SKOV3,inactive
same,Potency,Tov-21-G,inactive
same,Potency,Tov112D,inactive
